Experimental data taken from PubChem BioAssay (NCI).
The panel holds about 83,000 compounds, 20% with a hit somewhere; the sample as a whole holds those more often.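 Results are percent growth after 48 hours of single-concentration exposure. 100 means growth as in untreated cells, lower positive values show inhibition; negative values down to -100 show cell death.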 Values without a mark were called inactive. The source made the active and inactive calls. How the source made its calls: active means growth percent below 10; inactive means the rest.

Assays:
Test in all cases: NCI-60 one-dose screen, 48 h (100 = growth as untreated, 0 = no growth, -100 = all killed)
Conditions in all cases: 10 µM unless noted
[1] = system: HCT-15 colon
[2] = system: HT29 colon
[3] = system: SNB-75 CNS
[4] = system: SNB-19 CNS
[5] = system: U251 CNS
[6] = system: PC-3 prostate
[7] = system: SK-MEL-5 melanoma
[8] = system: UACC-62 melanoma
[9] = system: LOX IMVI melanoma
[10] = system: SK-MEL-28 melanoma

Compound | growth [1] | growth [2] | growth [3] | growth [4] | growth [5] | growth [6] | growth [7] | growth [8] | growth [9] | growth [10]
CN1C(=O)N(C)C2(c3ccccc3)N(CC(=O)Nc3ccccc3O)C(=O)NC12c1ccccc1 (stereo not given) | 103% | 111% | 74.3% | 100% | 105% | 90.3% | 101% | 91% | 96.8% | 123%
C#CCOc1cccc(Nc2ncc3ncn(C4CCN(C(=O)CCl)C4)c3n2)c1 (stereo not given) | 6.97% [6.25 µM] (active) | 23.4% [6.25 µM] | 72.6% [6.25 µM] | 64.6% [6.25 µM] | 43.2% [6.25 µM] | 74.9% [6.25 µM] | 39.1% [6.25 µM] | 44.8% [6.25 µM] | -55.1% [6.25 µM] (active) | 78% [6.25 µM]
O=C1Nc2ccccc2/C1=C/c1cccn1CCCCCn1c2ccccc2c(=O)c2ccccc21 | 28.9% | 89.5% | 86.7% | 95.3% | 93.4% | 42% | 32.2% | 48.2% | 80.3% | 88.1%
CCCCCO/N=C\c1c2c(O)c3c(O)c(C)c4c(c3c1O)C(=O)C(C)(O/C=C\C(OC)C(C)C(OC(C)=O)C(C)C(O)C(C)C(O)C(C)/C=C\C=C(\C)C(=O)N2)O4 (stereo not given) | 16.1% | 2.51% (active) | 39.3% | 33.5% | 16.8% | 13.1% | 15.3% | 24.1% | 23.2% | 39.5%
COc1ccc2c(c1)CC[C@@H]1[C@@H]2CC[C@]2(C)C3C(=CCC4C(=O)N(c5ccccc5)C(=O)C43)C[C@@H]12 (stereo not given in full) | 88.5% | 71.3% | 79.8% | 108% | 87.5% | 51.1% | 89.9% | 64.5% | 83.6% | 105%
